# In PubChem BioAssay (NCI):
# This is part of a sample that, as a whole, favours compounds with a hit. Of some 79,000 tested, about 15% had one in any assay. Unmarked numbers belong to inactive results. Active and inactive are the calls of the source. Rule as the data show it: active = growth inhibition above about 70%; inactive = the rest.
# Columns and labels:
# [1] = NCI Yeast Anticancer Drug Screen. Data for the rad52 strain (AID 147);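 also: 0% = growth of vehicle-treated control cultures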; conditions: S. cerevisiae rad52 mutant growth inhibition, stronger effect = higher value
# Summary of the method: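 The repair-mutant yeast strain was incubated with compounds, then growth was read and inhibition derived relative to vehicle.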
# [2] = NCI Yeast Anticancer Drug Screen. Data for the wt1 strain (AID 149);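 also: 0% = growth of vehicle-treated wt1 cultures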; conditions: S. cerevisiae wt1 strain (SPY 50644) growth inhibition, stronger effect = higher value
# Summary of the method: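 Yeast wt1 strain exposed to compounds; growth inhibition measured relative to vehicle-treated controls.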
# [3] = NCI Yeast Anticancer Drug Screen. Data for the rad50EPP+ strain (AID 151);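 also: 0% = growth of vehicle-treated control cultures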; conditions: S. cerevisiae rad50 mutant strain, stronger effect = higher value
# Summary of the method: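 Vehicle-normalised growth inhibition; rad50EPP+ yeast strain, altered in DNA damage repair, compound-treated.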
# [4] = NCI Yeast Anticancer Drug Screen. Data for the mgt1 strain (AID 153); conditions: S. cerevisiae mgt1 mutant growth inhibition, stronger effect = higher value
# Summary of the method: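 Vehicle-normalized growth inhibition is determined in mgt1 yeast, a strain selected for a defined alteration in DNA repair or cell cycle control.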
# [5] = NCI Yeast Anticancer Drug Screen. Data for the rad50 strain (AID 155);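 also: 0% = growth of vehicle-only cultures of the same strain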; conditions: S. cerevisiae rad50 strain growth inhibition, stronger effect = higher value
# Summary of the method: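 Yeast carrying a defined DNA repair defect were exposed to test compounds, and growth was compared with vehicle-treated controls to give percent inhibition.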
# [6] = NCI Yeast Anticancer Drug Screen. Data for the mec2-1 strain (AID 157); conditions: S. cerevisiae mec2-1 strain, stronger effect = higher value
# Summary of the method: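 Mutant yeast (mec2-1) grown with compound; growth inhibition relative to vehicle control reported.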
# [7] = NCI Yeast Anticancer Drug Screen. Data for the rad14 strain (AID 159);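 also: 0% = growth of vehicle-treated control cultures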; conditions: S. cerevisiae rad14 strain growth inhibition, stronger effect = higher value
# Summary of the method: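 Yeast cells carrying a defined DNA-repair defect were exposed to compounds, and growth inhibition was calculated relative to vehicle-treated control cultures.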
# [8] = NCI Yeast Anticancer Drug Screen. Data for the sgs1 mgt1 strain (AID 161);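 also: 0% = growth of cultures given vehicle only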; conditions: S. cerevisiae sgs1 mgt1 strain, stronger effect = higher value
# Summary of the method: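 Percent growth inhibition was derived by comparing compound-exposed mutant yeast with vehicle-exposed cultures. The strain carries alterations in DNA damage repair.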
# [9] = NCI Yeast Anticancer Drug Screen. Data for the CLN2oe strain (AID 163);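 also: 0% = growth of vehicle-only control cultures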; conditions: S. cerevisiae CLN2oe strain, stronger effect = higher value
# Summary of the method: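 Compounds are applied to yeast harbouring a defined cell-cycle control change; reduced growth compared with vehicle-treated controls gives the value.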
# [10] = NCI Yeast Anticancer Drug Screen. Data for the cln2 rad14 strain (AID 165);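 also: 0% = growth equal to vehicle treated cultures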; conditions: S. cerevisiae cln2 rad14 strain, stronger effect = higher value
# Summary of the method: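 Readout is yeast growth inhibition versus vehicle-treated controls, using a strain with cln2 and rad14 alterations exposed to compound.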
# [11] = NCI Yeast Anticancer Drug Screen. Data for the bub3 strain (AID 167); conditions: S. cerevisiae bub3 mutant strain, stronger effect = higher value
# Summary of the method: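 Compounds were applied to a genetically altered yeast strain carrying a cell-cycle control defect. Growth inhibition was scored against vehicle-treated controls.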
# [12] = NCI Yeast Anticancer Drug Screen. Data for the mlh1 strain (AID 171);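 also: 0% = growth of vehicle-treated control cultures of the same strain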; conditions: S. cerevisiae mlh1 strain growth inhibition, stronger effect = higher value
# Summary of the method: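 Measured: yeast growth. Reference: vehicle-treated controls. Organism: strain with a defined alteration affecting DNA damage repair or cell cycle control, treated with compound.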
# [13] = NCI Yeast Anticancer Drug Screen. Data for the sgs1 strain (AID 173);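 also: 0% = growth of vehicle-only control cultures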; conditions: S. cerevisiae sgs1 mutant, stronger effect = higher value
# Summary of the method: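 Each compound was added to cultures of the altered yeast strain. Growth was recorded, and inhibition was derived by comparison with vehicle controls.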
# [14] = NCI Yeast Anticancer Drug Screen. Data for the mlh1 rad18 strain (AID 175); conditions: S. cerevisiae mlh1 rad18 strain growth inhibition, stronger effect = higher value
# Summary of the method: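 Genetically defined yeast (DNA repair-deficient) exposed to compounds; growth inhibition determined relative to vehicle.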
# [15] = NCI Yeast Anticancer Drug Screen. Data for the rad18 strain (AID 177); conditions: S. cerevisiae rad18 mutant growth inhibition, stronger effect = higher value
# Summary of the method: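 Vehicle-treated cultures served as the baseline for scoring compound-induced growth inhibition in DNA-repair-mutant yeast.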
# [16] = NCI Yeast Anticancer Drug Screen. Data for the wt2 strain (AID 169);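 also: 0% = growth of vehicle-treated yeast cultures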; conditions: S. cerevisiae wt2 strain growth inhibition, stronger effect = higher value
# Summary of the method: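 Against vehicle-treated controls, the growth of yeast exposed to each compound was compared, and the inhibition was recorded.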
# [17] = at 5.0 µM (retest, dose inferred, filed as 0.5)
# [18] = at 50.0 µM (retest, dose inferred, filed as 5.0)
structure (smiles),measurement,setting,value
CCS(=O)(=O)Nc1ccc(Nc2c3ccccc3nc3ccccc23)c(OC)c1,growth inhibition,[1]; at 1.2 µM,62%
same,growth inhibition,[1]; at 3.7 µM,82% (active)
same,growth inhibition,[1]; at 11.0 µM,88% (active)
same,growth inhibition,[1]; at 33.0 µM,90% (active)
same,growth inhibition,[1]; at 100.0 µM,93% (active)
same,growth inhibition,[2]; at 1.2 µM,-36%
same,growth inhibition,[2]; at 3.7 µM,-42%
same,growth inhibition,[2]; at 11.0 µM,-38%
same,growth inhibition,[2]; at 33.0 µM,-4%
same,growth inhibition,[2]; at 100.0 µM,62%
same,growth inhibition,[3]; at 1.2 µM,-1%
same,growth inhibition,[3]; at 3.7 µM,17%
same,growth inhibition,[3]; at 11.0 µM,48%
same,growth inhibition,[3]; at 33.0 µM,77% (active)
same,growth inhibition,[3]; at 100.0 µM,84% (active)
same,growth inhibition,[4]; at 1.2 µM,-28%
same,growth inhibition,[4]; at 3.7 µM,-35%
same,growth inhibition,[4]; at 11.0 µM,-28%
same,growth inhibition,[4]; at 33.0 µM,3%
same,growth inhibition,[4]; at 100.0 µM,64%
same,growth inhibition,[5]; at 1.2 µM,51%
same,growth inhibition,[5]; at 3.7 µM,79% (active)
same,growth inhibition,[5]; [17],86% (active)
same,growth inhibition,[5]; at 11.0 µM,86% (active)
same,growth inhibition,[5]; at 33.0 µM,91% (active)
same,growth inhibition,[5]; [18],99% (active)
same,growth inhibition,[5]; at 50.0 µM,24.7%
same,growth inhibition,[5]; at 100.0 µM,92% (active)
same,growth inhibition,[6]; at 1.2 µM,-42%
same,growth inhibition,[6]; at 3.7 µM,-32%
same,growth inhibition,[6]; [17],12%
same,growth inhibition,[6]; at 11.0 µM,7%
same,growth inhibition,[6]; at 33.0 µM,69%
same,growth inhibition,[6]; [18],96% (active)
same,growth inhibition,[6]; at 50.0 µM,11.8%
same,growth inhibition,[6]; at 100.0 µM,89% (active)
same,growth inhibition,[7]; at 1.2 µM,-40%
same,growth inhibition,[7]; at 3.7 µM,-36%
same,growth inhibition,[7]; at 11.0 µM,-26%
same,growth inhibition,[7]; at 33.0 µM,5%
same,growth inhibition,[7]; at 100.0 µM,74% (active)
same,growth inhibition,[8]; [17],49%
same,growth inhibition,[8]; [18],98% (active)
same,growth inhibition,[8]; at 50.0 µM,80.8% (active)
same,growth inhibition,[9]; at 1.2 µM,-8%
same,growth inhibition,[9]; at 3.7 µM,-35%
same,growth inhibition,[9]; at 11.0 µM,-2%
same,growth inhibition,[9]; at 33.0 µM,29%
same,growth inhibition,[9]; at 100.0 µM,59%
same,growth inhibition,[10]; [17],43%
same,growth inhibition,[10]; [18],84% (active)
same,growth inhibition,[10]; at 50.0 µM,53.4%
same,growth inhibition,[11]; at 1.2 µM,-50%
same,growth inhibition,[11]; at 3.7 µM,-32%
same,growth inhibition,[11]; [17],42%
same,growth inhibition,[11]; at 11.0 µM,-36%
same,growth inhibition,[11]; at 33.0 µM,3%
same,growth inhibition,[11]; [18],65%
same,growth inhibition,[11]; at 50.0 µM,50.5%
same,growth inhibition,[11]; at 100.0 µM,67%
same,growth inhibition,[12]; at 1.2 µM,-57%
same,growth inhibition,[12]; at 3.7 µM,-33%
same,growth inhibition,[12]; at 11.0 µM,-24%
same,growth inhibition,[12]; at 33.0 µM,17%
same,growth inhibition,[12]; at 100.0 µM,74% (active)
same,growth inhibition,[13]; at 1.2 µM,-14%
same,growth inhibition,[13]; at 3.7 µM,-11%
same,growth inhibition,[13]; at 11.0 µM,-7%
same,growth inhibition,[13]; at 33.0 µM,36%
same,growth inhibition,[13]; at 100.0 µM,76% (active)
same,growth inhibition,[14]; [17],77% (active)
same,growth inhibition,[14]; [18],97% (active)
same,growth inhibition,[14]; at 50.0 µM,36%
same,growth inhibition,[15]; at 1.2 µM,-21%
same,growth inhibition,[15]; at 3.7 µM,-12%
same,growth inhibition,[15]; at 11.0 µM,-18%
same,growth inhibition,[15]; at 33.0 µM,23%
same,growth inhibition,[15]; at 100.0 µM,74% (active)
C1=CCN([B-](c2ccccc2)[C+]2CCCCC2)C=C1,growth inhibition,[1]; at 1.2 µM,-3%
same,growth inhibition,[1]; at 3.7 µM,-4%
same,growth inhibition,[1]; at 11.0 µM,1%
same,growth inhibition,[1]; at 33.0 µM,58%
same,growth inhibition,[1]; at 100.0 µM,98% (active)
same,growth inhibition,[2]; at 1.2 µM,-1%
same,growth inhibition,[2]; at 3.7 µM,-2%
same,growth inhibition,[2]; at 11.0 µM,1%
same,growth inhibition,[2]; at 33.0 µM,64%
same,growth inhibition,[2]; at 100.0 µM,98% (active)
same,growth inhibition,[3]; at 1.2 µM,-3%
same,growth inhibition,[3]; at 3.7 µM,-4%
same,growth inhibition,[3]; at 11.0 µM,-3%
same,growth inhibition,[3]; at 33.0 µM,2%
same,growth inhibition,[3]; at 100.0 µM,22%
same,growth inhibition,[4]; at 1.2 µM,-2%
same,growth inhibition,[4]; at 3.7 µM,-1%
same,growth inhibition,[4]; at 11.0 µM,0%
same,growth inhibition,[4]; at 33.0 µM,44%
same,growth inhibition,[4]; at 100.0 µM,99% (active)
same,growth inhibition,[5]; at 1.2 µM,-3%
same,growth inhibition,[5]; at 3.7 µM,-49%
same,growth inhibition,[5]; [17],-2%
same,growth inhibition,[5]; at 11.0 µM,16%
same,growth inhibition,[5]; at 33.0 µM,70% (active)
same,growth inhibition,[5]; [18],86% (active)
same,growth inhibition,[5]; at 50.0 µM,98.9% (active)
same,growth inhibition,[5]; at 100.0 µM,99% (active)
same,growth inhibition,[6]; at 1.2 µM,-1%
same,growth inhibition,[6]; at 3.7 µM,-2%
same,growth inhibition,[6]; [17],-4%
same,growth inhibition,[6]; at 11.0 µM,4%
same,growth inhibition,[6]; at 33.0 µM,76% (active)
same,growth inhibition,[6]; [18],96% (active)
same,growth inhibition,[6]; at 50.0 µM,98.7% (active)
same,growth inhibition,[6]; at 100.0 µM,99% (active)
same,growth inhibition,[7]; at 1.2 µM,-1%
same,growth inhibition,[7]; at 3.7 µM,-2%
same,growth inhibition,[7]; at 11.0 µM,1%
same,growth inhibition,[7]; at 33.0 µM,28%
same,growth inhibition,[7]; at 100.0 µM,99% (active)
same,growth inhibition,[8]; [17],-5%
same,growth inhibition,[8]; [18],92% (active)
same,growth inhibition,[8]; at 50.0 µM,99.2% (active)
same,growth inhibition,[9]; at 1.2 µM,-6%
same,growth inhibition,[9]; at 3.7 µM,-6%
same,growth inhibition,[9]; at 11.0 µM,1%
same,growth inhibition,[9]; at 33.0 µM,32%
same,growth inhibition,[9]; at 100.0 µM,95% (active)
same,growth inhibition,[10]; [17],-1%
same,growth inhibition,[10]; [18],18%
same,growth inhibition,[10]; at 50.0 µM,2.1%
same,growth inhibition,[11]; at 1.2 µM,2%
same,growth inhibition,[11]; at 3.7 µM,-1%
same,growth inhibition,[11]; [17],1%
same,growth inhibition,[11]; at 11.0 µM,4%
same,growth inhibition,[11]; at 33.0 µM,80% (active)
same,growth inhibition,[11]; [18],15%
same,growth inhibition,[11]; at 50.0 µM,-11.4%
same,growth inhibition,[11]; at 100.0 µM,97% (active)
same,growth inhibition,[16]; at 1.2 µM,-1%
same,growth inhibition,[16]; at 3.7 µM,7%
same,growth inhibition,[16]; at 11.0 µM,3%
same,growth inhibition,[16]; at 33.0 µM,94% (active)
same,growth inhibition,[16]; at 100.0 µM,98% (active)
same,growth inhibition,[12]; at 1.2 µM,-1%
same,growth inhibition,[12]; at 3.7 µM,-2%
same,growth inhibition,[12]; at 11.0 µM,-1%
same,growth inhibition,[12]; at 33.0 µM,75% (active)
same,growth inhibition,[12]; at 100.0 µM,99% (active)
same,growth inhibition,[14]; [17],0%
same,growth inhibition,[14]; [18],96% (active)
same,growth inhibition,[14]; at 50.0 µM,96.5% (active)
same,growth inhibition,[15]; at 1.2 µM,0%
same,growth inhibition,[15]; at 3.7 µM,0%
same,growth inhibition,[15]; at 11.0 µM,2%
same,growth inhibition,[15]; at 33.0 µM,75% (active)
same,growth inhibition,[15]; at 100.0 µM,98% (active)
